From PubChem BioAssay
An excerpt weighted towards active compounds, which were near 1.5% of everything screened.
STK33 inh: human STK33 kinase inhibition; 0.073% of 320,000 active; inhibition, % at 10 µM; purified STK33, MBP phosphorylation, ADP-Glo luminescence; Q9BYT3;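 active = inhibition at or above 25%, using the most active replicate where run in duplicate; inactive = inhibition below 25%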
DYRK1A inh: blocks rat Dyrk1A kinase activity | 0.43% of 310,000 active | ADP-Glo luminescence, NFATc1 peptide | AID 504441 | inhibition, % at 12.5 µM; in the data active = inhibition above about 50%;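 also: plate controls were vehicle with enzyme for no effect and no enzyme for full effect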
HIF act: HIF pathway transcriptional activation. activation, % at 7.5 µM (by protocol). U2OS HRE-luciferase reporter, luminescence; normalized: DMSO 0%, desferrioxamine 100%. 0.32% of 300,000 active;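 active = mean activation of at least 10% of the iron chelator positive control signal, with at least half of replicates also reaching 10%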
PP1 counter: counter-screen for PP5 inhibitors: inhibitors of human PP1-alpha. inhibition, % at 6.7 µM. purified PP1alpha, OMFP fluorescence. AID 2235. 0.9% of 320,000 active. P62136;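 active = inhibition above the mean inhibition of all tested compounds plus 3 SD, computed separately for each screening campaign, cut at about 15% in these data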
PP5 inh: inhibitors of human protein phosphatase 5 (PP5). purified PP5c, OMFP substrate fluorescence. 0.18% of 320,000 active. P53041. inhibition, % at 6.7 µM;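 active = inhibition above the campaign's mean inhibition across all tested compounds plus 3 SD, cut at about 9.5% in these data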;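 also: 0% = DMSO only and 100% = 100 µM cantharidin control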
Target sequence (P53041 whole entry, looked up): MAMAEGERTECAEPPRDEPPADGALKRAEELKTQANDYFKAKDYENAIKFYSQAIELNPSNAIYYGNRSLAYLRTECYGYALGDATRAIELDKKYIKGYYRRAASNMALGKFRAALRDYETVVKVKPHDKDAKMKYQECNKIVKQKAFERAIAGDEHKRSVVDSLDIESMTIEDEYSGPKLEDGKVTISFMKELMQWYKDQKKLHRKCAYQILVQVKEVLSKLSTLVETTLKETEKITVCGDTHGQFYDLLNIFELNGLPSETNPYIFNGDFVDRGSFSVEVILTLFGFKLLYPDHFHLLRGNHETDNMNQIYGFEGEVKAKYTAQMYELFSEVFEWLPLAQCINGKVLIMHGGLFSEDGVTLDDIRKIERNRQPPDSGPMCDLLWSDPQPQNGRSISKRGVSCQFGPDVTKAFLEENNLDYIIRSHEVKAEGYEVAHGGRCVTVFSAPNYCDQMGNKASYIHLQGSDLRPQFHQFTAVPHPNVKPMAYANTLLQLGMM
PP1 confirm: confirmation of human PP1 phosphatase inhibitors; shares compounds with PP1 counter; purified PP1alpha, OMFP substrate fluorescence; inhibition, % at 6.7 µM; 52% of 1,900 active;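 active = mean PP1 inhibition above a set limit taken from the earlier primary screen, cut at about 15% in these data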
PP5 inh counter: PP5 phosphatase inhibition, counter-screen for PP1 inhibitors. shares compounds with PP1 counter. purified PP5c, OMFP fluorescence. inhibition, % at 6.7 µM. 4% of 1,900 active. AID 2360;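 active = mean PP5 inhibition over triplicate wells above about 9.5% taken from the earlier PP1 screen, limit read from the data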
Dyrk1A artifact: counter-screen for Dyrk1A inhibitors: ADP-Glo luciferase artifacts; shares compounds with DYRK1A inh; AC50, µM (series often up to 12 µM), for the others: top-dose activity change, negative = inhibition; ADP-Glo luciferase artifact assay, no Dyrk1A, luminescence; 1,300 tested, under 10 active; AID 588348;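 active = fitted half-maximal dose AC50 no more than ten times the top valid tested dose, with luminescence dropping as dose rises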
* hit, by the source's call; · = no result given.

SMILES	STK33 inh	DYRK1A inh	HIF act	PP1 counter	PP5 inh	Dyrk1A artifact	others
CCOc1ccccc1NC(=O)COC(=O)Cc1ccc(-c2ccccc2)cc1	1	-3	0	21*	3	·	PP1 confirm=16*;PP5 inh counter=-3
COc1ccc(C(=O)N2CCN(C(=O)Cc3ccccc3)CC2)cc1	-1	-2	0	-1	0	·
N#Cc1c(=O)c2nc(NCCCO)ncc2n2c(=O)c3ccccc3[nH]c12	8	56*	0	20*	5	9%	PP1 confirm=17*;PP5 inh counter=1
CC(=NCc1cccnc1)C1=C(O)c2ccccc2C1=O	5	51*	0	-6	1	9%
Cc1ccc(CN2CCN(c3ncccn3)CC2)o1	-1	56*	0	-5	0	7%
C#CCNC(=O)C1=C[C@@H](c2csc3ccccc23)C[C@@H](OCc2ccc(CO)cc2)O1	1	0	-15	73*	5	·	PP1 confirm=2;PP5 inh counter=1
O=C(CSCc1ccccc1)NNc1c(F)c(F)cc(F)c1F	1	-4	-32	-13	1	·
Cc1ccc(C(=O)N/C(=C\c2ccc(-c3cc(Cl)ccc3Cl)o2)C(=O)NCc2cccnc2)cc1	1	-1	0	18*	2	·	PP1 confirm=16*;PP5 inh counter=3
CN(C)CCNC(=O)c1cc2c(s1)-c1ccccc1OC2	1	68*	2	-4	2	7%
Cc1cc(SCC(=O)N/N=C/c2ccc(O)c(O)c2O)c(C)cc1Br	-2	-1	36*	35*	3	·	PP1 confirm=33*;PP5 inh counter=-1
Oc1[nH]c2ccc(Br)cc2c1N=NC(=S)Nc1ccc(F)cc1	-1	8	0	14	-1	·
CCN(CC)CCCNC(=O)c1cc2c(=O)n(C)c3ccccc3c2n1C	3	57*	0	-1	2	7%
O=C1CC(=C(c2ccccc2)c2ccccc2)C(=O)N1CCCCN1CCN(c2cccc(Cl)c2)CC1	1	-3	0	25*	5	·	PP1 confirm=4;PP5 inh counter=-2
Cc1cc2oc(=O)ccc2cc1[N+](=O)[O-]	0	1	0	10	3	·
Cc1cnc(C(=O)OCC(=O)NCc2ccc3c(c2)OCO3)cn1	0	-4	0	2	1	·
CCC(CC)NC(=O)COn1nnc2ccc(S(=O)(=O)N3CCOCC3)cc21	-1	-3	0	-5	0	·
Brc1ccccc1C1=Nn2c(nnc2-c2ccccc2)SC1	0	73*	0	-1	-1	8%
COc1ccc(-n2c(Cn3c(=O)sc4ccccc43)nnc2SCC(=O)N2CCOCC2)cc1	0	56*	·	-3	-2	7%
COc1cccc(/C=C/c2ccc3cccc(O)c3n2)c1	-2	1	3	19*	0	·	PP1 confirm=19*;PP5 inh counter=-1
O=C(N/N=C/c1ccccn1)c1cc(-c2ccccc2Cl)n[nH]1	1	51*	2	3	0	9%
Oc1ccc(-c2csc(-c3ccccc3)n2)cc1O	3	55*	4	-3	3	7%
Nc1c(S(=O)(=O)c2cccs2)c2nc3ccccc3nc2n1CCc1ccccc1	-1	·	0	4	4	·
COc1cc(/C=C/C(=O)O)ccc1OS(=O)(=O)c1c(C)cc(C)cc1C	-1	·	·	-1	2	·
CCCCN(C)C(=O)C1CCCN(S(=O)(=O)c2ccc3c(c2)oc(=O)n3C)C1 (stereo not drawn)	0	4	1	-1	2	·
Cn1c(CN2CCN(S(C)(=O)=O)CC2)nc2cc([N+](=O)[O-])ccc21	-1	-1	1	-3	-2	·
Cc1cccc2c1N(CCOc1ccccc1Cl)C(=O)C2=O	0	-3	0	18*	6	·	PP1 confirm=6;PP5 inh counter=-2
O=C(O)CC1(c2ccc(F)cc2)C2CC3CC(C2)CC1C3 (stereo not drawn)	1	1	3	5	0	·
CCN(CC)CCCNc1ccc2ncn3c4ccc(O)cc4c(=O)c1c23	·	87*	·	·	·	10%
O=C1CC(c2ccc(O)c(O)c2)Oc2c1ccc(O)c2O (stereo not drawn)	5	34	·	4	-2	·
